The values that follow come from PubChem BioAssay (NCATS).

Molecules are shown by their SMILES. Inconclusive results are not listed. The source made the active and inactive calls. Calls follow the shape of the dose curve; as a rule, active = well fitted inhibition curve with a large enough effect; inconclusive = small, poorly fitted or top-dose-only effect; inactive = no such curve, though single readings can be large or run the other way.

The subject of assay [1] is Zika virus NS2B-NS3 protease (unlinked complex). As to the kind of experiment: Primary screen GU Rhodamine qHTS for Zika virus inhibitors: Unlinked NS2B-NS3 protease assay (AID 1347159). Also: nearly all actives have a fitted effect of over 60% in size. The essentials:
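Noncovalent NS2B hydrophilic domain/NS3 protease complex (25 nM final) in 10 mM Tris-HCl pH 8.0, 0.01% Tween 20, preincubated 15 min with compounds (up to 114 microM), then 1.5 microM Rhodamine110 substrate. Fluorescence change over 15 min fitted to 4-parameter Hill.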
For orientation: In qHTS, concentration-response curves come from the screen itself.

In assay [2] the test system is Zika virus NS2B-NS3 protease (linked construct). Briefly: Primary screen NINDS Rhodamine qHTS for Zika virus inhibitors (AID 1347160). Also: nearly all actives have a fitted effect of over 55% in size. The essentials: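 Purified NS2B-NS3 protease with the NS2B hydrophilic domain joined by a flexible linker (25 nM) in 10 mM Tris-HCl pH 8.0, 0.01% Tween 20, preincubated 15 min at RT with compound; Rhodamine110 peptide substrate 1.5 µM; fluorescence change over 15 min; 4-parameter Hill fit.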
Potency is read from the fitted curve at half-maximal effect.

Turning to `Cc1cnc(-c2ccccc2C(C)C)nc1NCc1ccc(-n2ccnn2)cc1`, the Potency entry in assay [1] and in assay [2] was “inactive” in each case.

As to `CCCC(=O)C1(c2ccccc2)CCN(C(=O)[C@@H](Cc2ccc(OC)cc2)NC(=O)[C@@H](N)Cc2cncn2C)CC1`, the Potency result in assay [1] and in assay [2] was “inactive” in each case.

Take `Cc1[nH]c(/C=C2\C(=O)Nc3cc(-c4ccccc4)ccc32)c(C)c1CCC(=O)O`: the Potency is 1.78 µM (active) in assay [1] and 2.24 µM (active) in assay [2].

As for `CCC(C)C(=O)OC12C(OC(C)=O)C(C)C3(O)C(C=C(CO)CC4(O)C(=O)C(C)=CC43)C1C2(C)C` (stereo not drawn), the Potency entry in assay [1] and in assay [2] was “inactive” in each case.

Consider `Cn1nc(C(C)(C)C)cc1C(=O)N[C@@H](Cc1cccc(Cl)c1)C(=O)NCC#N`, for which the Potency entry in assay [1] and in assay [2] was “inactive” throughout.

For `Cc1[nH]c2ccccc2c1CCNCc1ccc(/C=C/C(=O)NO)cc1`, the Potency entry in assay [1] and in assay [2] was “inactive” each time.

For `C[C@H]1[C@H](/C=C/c2ccc(-c3ccccc3C#N)cn2)[C@@H]2[C@@H](C)OC(=O)[C@@H]2C[C@@H]1C`, the Potency entry in assay [1] and in assay [2] was “inactive” each time.

On to `C=C1CC[C@@H]2[C@](C)(CO)[C@H](O)CC[C@@]2(C)[C@@H]1CC(O)C1=CCOC1=O` (stereo partly drawn), for which the Potency result in assay [1] and in assay [2] was “inactive” throughout.

For the molecule `C=CC(=O)N1CCC(Oc2cc3c(Nc4ccc(Cl)c(Cl)c4F)ncnc3cc2OC)CC1`, the Potency result in assay [1] and in assay [2] was “inactive” in each case.

Take `O=C(NCCCCCCCCNC(=O)C(Cl)Cl)C(Cl)Cl`: the Potency result in assay [1] and in assay [2] was “inactive” each time.

Take `C=C1CC2OC(=O)C(=C)C2C(O)/C=C(\C)CCC1O` (stereo not drawn): the Potency entry in assay [1] and in assay [2] was “inactive” throughout.

In the case of `CC(=O)OC[C@]12[C@H](OC(C)=O)[C@H](OC(=O)c3ccccc3)[C@@H]3[C@@H](OC(C)=O)[C@]1(OC3(C)C)[C@H](C)C[C@H](OC(C)=O)[C@@H]2OC(=O)c1ccccc1`, the Potency result in assay [1] and in assay [2] was “inactive” throughout.

For `C=C(C)C1CC(O)C(C)C12CC(O)C1(C)OC1C2O` (stereo not drawn), the Potency entry in assay [1] and in assay [2] was “inactive” throughout.

Turning to `O=C(NC1(c2ccccc2)CC1)c1c(CN2CCC(N3CCCCC3)CC2)c(-c2cccc(C(F)(F)F)c2)nc2cc(Br)ccc12`, the Potency entry in assay [1] and in assay [2] was “inactive” in each case.

As to `CC(=O)O[C@@H]1[C@@H](O)[C@H](O[C@@H]2[C@@H](O)[C@@H](O)[C@H](O[C@H]3[C@H](O[C@H]4[C@H](O[C@H]5CC[C@@]6(C)C(CC[C@]7(C)C6CC=C6[C@@H]8CC(C)(C)CC[C@]8(C(=O)O)CC[C@]67C)[C@]5(C)CO)O[C@H](CO)[C@@H](O)[C@@H]4O)OC[C@@H](O)[C@@H]3O)O[C@H]2C)OC[C@H]1O` (stereo partly drawn), the Potency result in assay [1] and in assay [2] was “inactive” throughout.

`C=C1CC2OC(=O)C(=C)C2C(OC(=O)/C(C)=C\C)CC2(C)OC1=CC2=O` (stereo not drawn): the Potency entry in assay [1] and in assay [2] was “inactive” each time.

Consider `COc1ccc(CNc2nc(N(CCO)CCO)nc3c2ncn3C(C)C)cc1`, for which the Potency entry in assay [1] and in assay [2] was “inactive” throughout.

For `CCNC(=O)Nc1ccc(-c2nc3c(c(N4CCOCC4C)n2)CCN(C2COC2)C3)cc1` (stereo not drawn), the Potency entry in assay [1] and in assay [2] was “inactive” throughout.

Take `CNS(=O)(=O)c1ccccc1Nc1nc(Nc2ccc(N3CCN(C)CC3)cc2OC)ncc1Br`: the Potency result in assay [1] and in assay [2] was “inactive” in each case.

`Nc1nc2c(s1)CCN(Cc1ccc(Cl)cc1)CC2`: the Potency entry in assay [1] and in assay [2] was “inactive” throughout.

With `O=C(NCCCN1CCOCC1)c1cnn2c(-c3ccccc3)cc(-c3ccccc3)nc12`, the Potency result in assay [1] and in assay [2] was “inactive” each time.

Regarding `CC(C)n1nc(C#Cc2ccccc2)c2c(N)ncnc21`, the Potency entry in assay [1] and in assay [2] was “inactive” throughout.

With `COc1cc(C(C)=O)c(OC)c2c1OC(C)(C)C=C2`, the Potency result in assay [1] and in assay [2] was “inactive” each time.

Regarding `COc1cc2ncnc(Oc3ccc(CC(=O)Nc4cnn(C(C)C)c4)cc3)c2cc1OC`, the Potency result in assay [1] and in assay [2] was “inactive” throughout.

As to `CCCCNc1ncc(C(=O)NCc2ccc(-n3ccnc3)cc2)c(NC2CCC(O)CC2)n1` (stereo not drawn), the Potency entry in assay [1] and in assay [2] was “inactive” each time.

As to `CCN1CCN(Cc2ccc(NC(=O)c3ccc(C)c(Oc4ncnc5[nH]c(C)cc45)c3)cc2C(F)(F)F)CC1`, the Potency result in assay [1] and in assay [2] was “inactive” throughout.

As for `Cc1cc(-c2ncc(-c3cccnc3)cc2/C=C/c2ccccc2)cnc1-c1cccnc1`, the Potency entry in assay [1] and in assay [2] was “inactive” each time.

Consider `COC1=CC(=O)C[C@@H](C)[C@@]12Oc1c(Cl)c(OC)cc(OC)c1C2=O`, for which the Potency entry in assay [1] and in assay [2] was “inactive” each time.

Regarding `COc1ccc([C@H]2OC[C@H]3O[C@@H](O[C@H]4[C@@H]2NC[C@@H]4O)[C@H](O)[C@H]3O)cc1`, the Potency result in assay [1] and in assay [2] was “inactive” throughout.

With `Cc1ccc(-c2c(C(=O)CCl)n(CCCO)c3ncnc(N)c23)cc1`, the Potency result in assay [1] and in assay [2] was “inactive” throughout.

As for `O=C(Nc1ccc2[nH]nc(-c3ccncc3)c2c1)[C@@H]1CCN(CC(=O)N2CCN(c3ccc(-c4ncccn4)cc3)CC2)C1`, the Potency result in assay [1] and in assay [2] was “inactive” in each case.

With `CC1CCCC(O)CC(=O)c2c(O)cc(O)cc2CC(=O)O1` (stereo not drawn), the Potency result in assay [1] and in assay [2] was “inactive” in each case.

In the case of `C=CC(=O)Nc1ccc(CN2C(=O)N(c3cc(OC)cc(OC)c3)Cc3cnc(Nc4ccc(N5CCN(C)CC5)cc4)nc32)cc1`, the Potency result in assay [1] and in assay [2] was “inactive” throughout.

Consider `CC(C)(C)c1ccc(-c2nc3c(N4CCN(Cc5ccc6nccnc6c5)CC4)cccc3[nH]2)cc1`, for which the Potency result in assay [1] and in assay [2] was “inactive” each time.

On to `O=S1(=O)CCN(Cc2cc(NCC3CCOCC3)c3[nH]c(-c4ccccc4)cc3c2)CC1`, for which the Potency result in assay [1] and in assay [2] was “inactive” each time.

In the case of `NC(=O)c1cccc2[nH]c(-c3ccc(C4CCCN4)cc3F)nc12` (stereo not drawn), the Potency result in assay [1] and in assay [2] was “inactive” throughout.

`C/C=C/C1=CC2=C(CO1)C(=O)C(C)(OC(=O)c1c(C)cc(O)cc1OC)C(O)C2` (stereo not drawn): the Potency result in assay [1] and in assay [2] was “inactive” throughout.

For the molecule `CC(C)n1cnc2c(-c3cnc(N)nc3)nc(N3CCOCC3)nc21`, the Potency result in assay [1] and in assay [2] was “inactive” throughout.

Regarding `Cc1cn2c(n1)Cc1ccc(Cl)cc1C(c1ccc(N)cc1)=N2`, the Potency result in assay [1] and in assay [2] was “inactive” throughout.
